# Laboratory results: PubChem BioAssay AID540317 (National Center for Advancing Translational Sciences (NCATS), 2011)
# The whole screen tested about 390,000 compounds, of which about 2,200 (0.56%) were called active. About 3% were inconclusive and are not listed. Calls come from the whole dose curve; as a rule, active = well fitted inhibition curve with a large enough effect; inconclusive = small, poorly fitted or top-dose-only effect; inactive = no such curve, though single readings can be large or run the other way. This excerpt belongs to a sample that is enriched for actives.
# Biological target: Chromobox protein homolog 1 (Homo sapiens) (UniProt P83916)
# Assay: HTS for Inhibitors of HP1-beta Chromodomain Interactions with Methylated Histone Tails; note: nearly all actives have a fitted effect of over 70% in size
# Details: AlphaScreen HP1-beta / biotin-H3K9me3 peptide binding; series mostly up to 114 µM; activity change, negative = inhibition: at the top concentration
# Summary of the method: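 AlphaScreen: HP1-beta (50 nM) preformed 30 min with biotin-H3(1-18)K9me3 peptide (50 nM) in PBS pH 7.4, 0.01% Tween-20. Compound added for 30 min at RT, then streptavidin donor/nickel chelate acceptor beads (10 ug/mL) for 30 min.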
# Potency is the fitted concentration of half-maximal effect.
# Chromobox protein homolog 1 (Homo sapiens), sequence (P83916 whole entry, looked up): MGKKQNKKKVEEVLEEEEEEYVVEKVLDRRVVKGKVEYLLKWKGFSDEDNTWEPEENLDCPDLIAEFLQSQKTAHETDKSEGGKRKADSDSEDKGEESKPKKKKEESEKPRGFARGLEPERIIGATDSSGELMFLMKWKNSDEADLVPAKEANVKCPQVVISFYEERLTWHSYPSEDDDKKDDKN
SMILES,"activity change, negative = inhibition",Potency
COc1cc(C2c3c(oc4ccccc4c3=O)C(=O)N2c2nc(C)c(C)s2)ccc1O (stereo unspecified),12.1% (inactive),–
CC(C)C(=O)Nc1nc2c(s1)CC(C(C)(C)C)CC2 (stereo unspecified),13.7% (inactive),–
Cc1cc(C)c(C=NNc2nc3c([nH]2)c(=O)n(C)c(=O)n3C)c(C)c1,8.59% [at 57 µM] (inactive),–
Cc1cccc(C)c1-n1ncc(C(=O)NCCCN2CCCCC2)c1C1CCN(C(=O)OC(C)(C)C)CC1,45.8% (inactive),–
CCOc1ccc(CNC(=O)CCc2c(C)nn(-c3ccc(N4CCCCC4)nn3)c2C)cc1,44.2% (inactive),–
O=C(CCNC(=O)c1ccc([N+](=O)[O-])cc1)NC1CCCCC1,-12.6% (inactive),–
COc1ccc(/C=C/c2noc(-c3ccccc3O)n2)cc1OC,14% (inactive),–
CCN(CC)S(=O)(=O)c1ccc2c(c1)N(CC(=O)NCC(C)c1ccccc1)C(=O)CO2 (stereo unspecified),30.7% (inactive),–
Cn1c(=O)c(=O)n(C)c2cc(S(=O)(=O)NCCc3ccccc3)ccc21,26.9% (inactive),–
CCCCCCC1(C)NC(c2ccc3c(c2)OCO3)=CC(c2ccccc2O)N1 (stereo unspecified),0.409% [at 57 µM] (inactive),–
CC(C)(C)C(=O)OCc1nc(-c2ccc(O)c(O)c2)cs1,–,70.8 µM (active)
C=C(C)C(=O)Nc1cccc(C2=NOC3(C2)C[C@H](C(N)=O)N(C(=O)C(c2ccccc2)c2ccccc2)C3)c1 (stereo partly specified),–,12.6 µM (active)
CCC(=O)Nc1cccc(C(=O)OCc2cc(=O)n3nc(CC)sc3n2)c1,27.5% (inactive),–
Cc1ccc(CNC(=O)C2(C(F)(F)F)C/C(=C\CCO)CCCO2)o1 (stereo unspecified),49.9% (inactive),–
Cc1ccc(-c2cn3c(n2)sc2cc(C(=O)NCCCc4ccccc4)ccc23)cc1,30% (inactive),–
O=C(NCc1ccccc1)c1cccc(NC(=O)N2CCSc3ncccc32)c1,–,inactive
CCCN(C(=O)Cn1ncc2c([nH]c3ccc(C)cc32)c1=O)c1ccccc1C,–,inactive
Cc1ccc(Cl)cc1NC(=O)CSc1nccn1C,-1.93% (inactive),–
CCOc1cccc(NC(=O)c2ccc(F)c(S(=O)(=O)N(CC)c3cccc(C)c3)c2)c1,28.9% (inactive),–
CCCN1CCC(=O)N(C(CSc2ccc(OC)cc2)Cc2ccccc2)CC1 (stereo unspecified),30.4% (inactive),–
COc1ccc(-c2nnc(SCC(=O)Nc3ccc(C(C)C)cc3)nc2-c2ccc(OC)c(OC)c2)cc1OC,25% (inactive),–
CCOc1ccc(Nc2nc(Cc3nnc(SCC(=O)NC4CCCC4)n3C)cs2)cc1,14.3% (inactive),–
COc1cccc(NC(=O)N2CCN(C(=O)c3nsc4ccccc34)CC2)c1,51.1% (inactive),–
CC1CCN(C(=S)c2ccc(-c3ccc(Cl)cc3Cl)o2)CC1,–,22.4 µM (active)

SMILES,"activity change, negative = inhibition",Potency
CN(C)c1ccc(S(=O)(=O)NCC(=O)NCC2CCCCC2)cc1[N+](=O)[O-],-11.4% (inactive),–
CCn1c2c(c(=O)n3ncc(C(=O)N4CCN(c5ccccc5)CC4)c13)CN(Cc1ccc(OC)cc1)CC2,38.7% [at 57 µM] (inactive),–
O=C1C=CC(=O)N1c1ccc(N2CCCCC2)cc1,–,15.8 µM (active)
CCOc1ccc(C2C(C(=O)Nc3ccc(Cl)cc3)=C(C)Nc3nc(C(F)(F)F)nn32)cc1 (stereo unspecified),0.0785% (inactive),–
COc1cc(/C=N/Nc2ccc(C)cc2)cc(Br)c1O,–,79.4 µM (active)
O=C(COc1ccccc1)Nc1ccc(N2CCN(C(=O)c3cccs3)CC2)cc1,-10.2% (inactive),–
COC(=O)c1ccc2c(c1)N(CC(=O)Nc1ccc(C)c(C)c1)C(=O)c1ccccc1S2,24.8% [at 57 µM] (inactive),–
COc1ccc(Cl)cc1NC(=O)CSc1nc(-c2cccs2)cc(C(F)(F)F)n1,35% (inactive),–
Cc1cc(C)cc(C(=O)N2CCN=C2SCc2ccc([N+](=O)[O-])cc2)c1,-0.188% (inactive),–
Fc1ccc(CSc2nc(NCc3ccccc3)c3ccccc3n2)cc1,61.9% (inactive),–
COc1ccc(N2CCC(CNC(=S)Nc3c(C)cccc3C)C2)cc1 (stereo unspecified),–,20 µM (active)
CCCN1CCN(CCCNC(=O)Cn2nc(CC)n3c(cc4occc43)c2=O)CC1,29.7% (inactive),–
COc1ccc(C2/C=C\CN(C(=O)c3ccc(C)cc3)C(Cc3ccccc3)C(=O)N2Cc2ccc(F)cc2)cc1 (stereo unspecified),17.1% (inactive),–
Cc1ccc(NC2=NC(c3ccccc3)n3c(nc(C)cc3=O)N2)cc1 (stereo unspecified),41.3% (inactive),–
COc1ccc(N2CCN(C(=O)c3cccs3)CC2)cc1,15.7% (inactive),–
CCc1cccc(C)c1Nc1c(-c2ccc(N(C)C)cc2)nc2ncccn12,–,17.8 µM (active)
COc1ccc(CCN2C(=O)N(c3cccc(OC)c3)C(=O)C2CC(=O)Nc2ccccc2)cc1 (stereo unspecified),46.9% (inactive),–
Cc1ccc(Nc2nc3ccccc3nc2-n2nc(C)cc2C)c(Cl)c1,155% (inactive),–
Clc1ccccc1CSc1nncn2c1cc1occc12,4.73% (inactive),–
Cn1nnc2c(N3CCN(c4ccccc4)CC3)ncnc21,7.88% (inactive),–
COc1ccc(N2CCN(Cc3ccc(Br)s3)CC2)cc1,–,17.8 µM (active)
Nc1ccc2[nH]c(=S)sc2c1,–,28.2 µM (active)
Cc1ccc(NC(=O)Cn2cnc3nc4c(cc3c2=O)CCCC4)cc1Cl,20.7% [at 57 µM] (inactive),–
CC(C)(C)c1ccc(/C=C/C(=O)NC2CCS(=O)(=O)C2)cc1 (stereo unspecified),25.9% (inactive),–

SMILES,"activity change, negative = inhibition",Potency
CCOC(=O)c1c(NC(C)=O)c2c3c(sc2n1Cc1c(C)cc(C)cc1C)CCCC3,52.9% (inactive),–
COc1ccc(NC(=O)CSc2nccn2Cc2ccc3c(c2)OCO3)cc1,6.57% [at 57 µM] (inactive),–
O=S(=O)(c1ccc(Cl)cc1)c1nnn2c1nc(NC1CCCC1)c1sccc12,20.5% (inactive),–
CC(C)c1ccc(NS(=O)(=O)c2ccc3[nH]cc(C(=O)NC4CCCC4)c(=O)c3c2)cc1,3.66% (inactive),–
Cc1cc(C)cc(NS(=O)(=O)c2ccc3[nH]cc(C(=O)N4CCCCC4)c(=O)c3c2)c1,7.14% (inactive),–
CCOC(=O)c1cc2c(=O)n3ccccc3nc2n(CC2CCCO2)c1=NC(=O)c1ccccc1Br (stereo unspecified),46.8% (inactive),–
O=C(O)C(c1ccccc1)N1C(=O)/C(=C\c2ccc(-c3cccc(Cl)c3)o2)SC1=S (stereo unspecified),–,39.8 µM (active)
CCOC(=O)c1ccc(NC(=O)c2c(NCc3cccs3)sc3c2CCCC3)cc1,-7.25% (inactive),–
O=C(CN1CCN(c2cccc(Cl)c2)CC1)Nc1ccc(S(=O)(=O)N2CCOCC2)cc1,24% (inactive),–
Cc1ccccc1C(=O)N(Cc1ccc(N(C)C)cc1)CC1CCCO1 (stereo unspecified),-16.7% (inactive),–
CN1/C(=c2/s/c(=C3/C(=O)N(c4ccccc4)NC3=Nc3ccccc3)n(C)c2=O)C(C)(C)c2ccccc21,–,28.2 µM (active)
CC(=O)Nc1ccc(S(=O)(=O)N2CCCC2C(=O)O)cc1 (stereo unspecified),22.7% (inactive),–
COc1cccc(CNC(=O)Cn2c(=O)c3cccn3c3ccc(F)cc32)c1OC,83.2% (inactive),–
O=C(CSc1nc2ccccc2nc1Cc1ccccc1)N1CCCCC1,41% [at 57 µM] (inactive),–
COc1ccc(C(=O)Nc2ccc(-n3nncc3-c3ccccc3)cc2)cc1OC,-12.4% (inactive),–
COc1ccc(CCNC(=O)CCCCn2c(=O)c3ccccc3n(Cc3ccccc3)c2=O)cc1OC,38.4% (inactive),–
CCOC(=O)C1Nc2ccc(C(F)(F)F)cc2C2C=CCC12 (stereo unspecified),-23% (inactive),–
CCN(CC)Cc1nc2sc(C)c(C)c2c(=O)[nH]1,28.7% (inactive),–
Cc1ccc(Cn2cc(CCC(=O)NCc3ccc(OC(C)C)cc3)c3ccccc32)cc1,25.4% (inactive),–
CCOc1ccc(-n2c(N)c(C(=O)NCC3CCCO3)sc2=S)cc1 (stereo unspecified),–,17.8 µM (active)
Oc1cc2c(cc1O)CN(C(=S)NCCc1ccc(Cl)cc1)CCC2,–,50.1 µM (active)
CC(=O)OCC(NC(=O)C(Cc1ccccc1)NC(=O)OC(C)(C)C)C1OC(n2ccc(=O)[nH]c2=O)C(OC(C)=O)C1OC(C)=O (stereo unspecified),30.5% (inactive),–
COc1ccc(C(=O)COC(=O)CCCC(=O)Nc2cc(C(F)(F)F)ccc2Cl)cc1,29.1% (inactive),–
COc1ccc(-c2ccc(OC)c(C3C4C=CCC(C)C4C(=O)N3Cc3ccccc3)c2)cc1C (stereo unspecified),63.4% (inactive),–

SMILES,"activity change, negative = inhibition",Potency
CCc1nnc(SCC(=O)Nc2cc(OC)ccc2OC)nc1CC,27.4% (inactive),–
Fc1ccc(C(Nc2ccc(Cl)c(C(F)(F)F)c2)c2nnc(-c3ccccc3)o2)cc1 (stereo unspecified),34% (inactive),–
C=C1CCN(C(CC(C)C)C(=O)NCc2cc(OC)c(OC)c(OC)c2)S(=O)(=O)c2ccccc21 (stereo unspecified),23.6% (inactive),–
CCCC(=O)NC(=S)Nc1ccc(CN2CCOCC2)cc1,32.7% (inactive),–
CC(=O)Nc1ccc(S(=O)(=O)N2N=NC3C2C2CC4C3(CN(C(=O)OC(C)(C)C)S4(=O)=O)O2)cc1 (stereo unspecified),33.6% (inactive),–
CCCSc1ncc(Cl)c(C(=O)Nc2c(C(=O)Nc3ccccc3)oc3ccccc23)n1,47.9% (inactive),–
COc1ccc(N2C(=O)/C(=C\c3ccco3)N=C2SCC(N)=O)cc1Cl,17.6% (inactive),–
Cc1ccccc1Nc1c(-c2ccccc2)nc2ncccn12,33.7% (inactive),–
Cc1csc(Nc2ccc(Cl)cc2)[n+]1-c1ccc(Cl)cc1,–,17.8 µM (active)
CCCCNC(=O)Cn1c(SCc2cccc(Cl)c2)nc2ccncc21,22.8% [at 57 µM] (inactive),–
COc1ccc(NC(=S)NCC2CCN(c3ccc(OC)cc3)C2)cc1 (stereo unspecified),–,25.1 µM (active)
O=c1ccc2c(-c3ccccc3S(=O)(=O)O)c3ccc(O)c(O)c3oc-2c1O,–,1 µM (active)
CCCNc1ncnc2c1c(-c1ccccc1)cn2-c1ccc(OCC)cc1,18% (inactive),–
O=C(O)C1CC=CC2CCN(C3CCCCC3)C(=O)C21 (stereo unspecified),41% (inactive),–
COc1ccc(S(=O)(=O)Nc2cccc3cccnc23)c(N)c1,13% (inactive),–
Cc1c(Cl)cccc1NC(=O)C(=O)NCCc1csc2nc(-c3ccccc3F)nn12,14.2% [at 57 µM] (inactive),–
CCN(CC)C(=O)CSc1nc2cc3c(cc2c(=O)n1CCCC(=O)NCc1ccc2c(c1)OCO2)OCO3,35.7% (inactive),–
O=C(CN1CCN(c2ncc(C(F)(F)F)cc2Cl)CC1)Nc1ccc2c(c1)OCO2,11.5% (inactive),–
CCOC(=O)c1ccc(NC(=O)Cn2cc(S(=O)(=O)Cc3ccccc3F)c3ccccc32)cc1,-1.75% (inactive),–
Nc1ccccc1SC(C[N+](=O)[O-])c1ccccc1 (stereo unspecified),–,15.8 µM (active)
CN(C)c1ccc(CSc2ccccc2)cc1,–,39.8 µM (active)
CN1CCN(C(CNC(=O)c2ccccc2F)c2ccc3c(c2)OCO3)CC1 (stereo unspecified),23.5% [at 57 µM] (inactive),–
Cc1cc(Nc2cc(N3CCN(C)CC3)nc(Sc3ccc(NC(=O)C4CC4)cc3)n2)n[nH]1,9.95% (inactive),–
COc1ccc(CCNC(=O)c2ccc(-n3c(C)cc4c3CCCC4)cc2)cc1OC,10.2% (inactive),–
